High-throughput results: PubChem BioAssay, several laboratories
Shown are actives, neighbours in structure and some others; about 1.6% of the full set was active somewhere.
PrPC surface inh – inhibitors of human cell surface prion protein PrPC; P04156; TR-FRET read-out; inhibition, % at 13.8 µM; 370,000 tested, 0.43% active; AID 720596; in the data active means inhibition above about 24%; further: 0% = median of the test wells and 100% = reference compound wells
SARS 3CLpro inh – SARS-CoV 3CLpro protease inhibition | recombinant SARS-CoV 3CLpro, quenched FRET peptide cleavage | AID 1706 | 290,000 tested, 0.14% active | inhibition, % at 6 µM; in the data active means inhibition above about 12%
SSB-PriA inh – blocks PriA binding to SSB C-terminal tail; AlphaScreen SSBct-PriA binding, biotinylated peptide; inhibition, % at 33 µM; 430,000 tested, 0.6% active; AID 1272365; in the data active means inhibition mostly above about 37%, no sharp cut-off; inactive means mostly below about 20%;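 further: plate controls were negative control peptide for no effect and reference peptide for full effect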
PfHsp40 rescue – compounds rescuing yeast from Plasmodium falciparum HSP40 toxicity | S. cerevisiae expressing PfHsp40, growth rescue, ATP luminescence | growth rescue, % at 12.5 µM | 340,000 tested, 0.68% active | AID 504582; in the data active means growth rescue above about 28%, passing the limit was not always enough;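 further: yeast W303a lacking pdr1 and pdr3 grown in galactose medium; growth measured after three days at 30 °C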
PrP UTR inh – suppresses PrP 5' UTR mRNA reporter expression; cell-based PrP 5' UTR mRNA reporter, plate reader; inhibition, % (concentration not given with the values); 340,000 tested, 0.35% active; in the data active means inhibition above about 52%; further: 0 = median of the neutral control wells
Vc quorum ag – inducers of Vibrio cholerae quorum light production without autoinducers | V. cholerae BH1578 lux reporter, luminescence, 6 h | 350,000 tested, 0.16% active | activation, % at 18.7 µM; in the data active means activation mostly above about 9.7%, no sharp cut-off
Active calls of the source: *; ! = not active in a repeat.

Screening COC(=O)c1ccc(Oc2nc3c(c(=O)n(C)c(=O)n3C)n2CCC(C)C)cc1 returned PrPC surface inh 7.5, SARS 3CLpro inh 0.4, SSB-PriA inh -2.2, PfHsp40 rescue -0.9, PrP UTR inh -3.2 and Vc quorum ag inactive.
`CCOC(=O)c1c(NC(C)=O)sc2c1CCC(C=NCCCN(CC)CC)=C2Sc1ccccc1` gave SARS 3CLpro inh -14.5, SSB-PriA inh 18.4, PfHsp40 rescue 3.8, PrP UTR inh 6.4 and Vc quorum ag 20.0*.
`COc1ccccc1-c1nc(C#N)c(N2CCN(Cc3ccccc3)CC2)o1` gave PrPC surface inh 6.8, SARS 3CLpro inh 2.3, SSB-PriA inh 40.8*, PfHsp40 rescue 1.9, PrP UTR inh -11.0 and Vc quorum ag 0.7.
`O=C(O)c1cc(Cl)ccn1` gave SSB-PriA inh 67.9*.
COC(=O)c1nn(-c2ccc3c(c2)OCO3)cc1O was read as PrPC surface inh 10.2, SARS 3CLpro inh -0.6, SSB-PriA inh -4.6, PfHsp40 rescue -0.1, PrP UTR inh -68.0 and Vc quorum ag -0.5.
`CCC(=O)Nc1cccc(-c2ccc(N3CCC(C)CC3)nn2)c1` gave PrPC surface inh -8.0, SARS 3CLpro inh 1.2, SSB-PriA inh -7.0, PfHsp40 rescue 1.4, PrP UTR inh 24.1 and Vc quorum ag -0.2.
C/C(=N\NC(=S)NCCc1ccccc1)c1cccs1 was read as PrPC surface inh -5.3, SARS 3CLpro inh -0.1, PfHsp40 rescue 95.9*, PrP UTR inh -6.1 and Vc quorum ag -0.3.
For c1ccc(-c2nn(Cc3ncco3)c3ccccc23)cc1 the results were PrPC surface inh 8.7.
`Cc1cc(C)c(S(=O)(=O)N2CCN(C(=O)c3c(C)nn(-c4ccccc4)c3Cl)CC2)c(C)c1` gave PrPC surface inh 4.6, SSB-PriA inh 44.2*, PfHsp40 rescue 0.3, PrP UTR inh 2.0 and Vc quorum ag inactive.
For Nc1nc2ccc(C(=O)O)cc2s1 the results were SSB-PriA inh 89.0*!.
For CCN(CC)CCN(C(=O)c1ccc2c(c1)CCCC2)c1nc2cc3c(cc2s1)OCCO3 the results were SSB-PriA inh 68.3.
C#CCOCCOCCOCCNc1nc(N2CCN(C(=O)CCCCCCCCCCNC(=O)[C@@H](CCSC)n3cc(CCO)nn3)CC2)nc(N2CCN(C(=O)CCCCCCCCCCNC(=O)[C@H](CCC(=O)O)n3cc(CCCCCN)nn3)CC2)n1 was read as SSB-PriA inh 10.3, PfHsp40 rescue 0.5, PrP UTR inh -15.3 and Vc quorum ag -0.6.
`COc1ccccc1-c1sc2cc3c(cc2c1C#Cc1cncn1C)OCO3` gave PrPC surface inh -9.7, SSB-PriA inh 23.6, PfHsp40 rescue 245.6*, PrP UTR inh -21.1 and Vc quorum ag 11.1.
O=C1c2ccccc2NC(c2ccc(-c3ccccc3F)o2)N1O (configuration not stated) was read as PrPC surface inh -1.3, SSB-PriA inh -2.1, PfHsp40 rescue 119.8*, PrP UTR inh -35.2 and Vc quorum ag -0.8.
Screening COC(=O)c1sc2ncn(CC(=O)NCCc3ccc(OC)c(OC)c3)c(=O)c2c1C returned PrPC surface inh 2.7, SARS 3CLpro inh -0.7, SSB-PriA inh -4.8, PfHsp40 rescue -1.1, PrP UTR inh 20.8 and Vc quorum ag -0.4.
